In PubChem BioAssay (NCATS):
Inconclusive results are not listed. Calls of active or inactive are those of the source. Calls follow the shape of the dose curve; as a rule, active = well fitted curve in the direction sought with a large enough effect; inconclusive = small, poorly fitted or top-dose-only effect, or another doubt; inactive = no such curve, though single readings can be large; an effect the other way counts as inactive or inconclusive.

What was measured:
[1] = qHTS of pediatric cancer cell lines to identify multiple opportunities for drug repurposing: Primary screen for TC32 cells (AID 1347089); also: nearly all actives have a fitted effect of over 60% in size
In short: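 In the primary qHTS, MIPE compounds were tested at 11 concentrations (0.78 nM to 46 µM) and NPC compounds at 8 (0.59 nM to 46 µM) on TC32 cells for 48 h. CellTiter-Glo luminescence gave viability.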

[2] = qHTS of pediatric cancer cell lines to identify multiple opportunities for drug repurposing: Primary screen for DAOY cells (AID 1347090); also: nearly all actives have a fitted effect of over 55% in size; also: potency is read from the fitted curve at half-maximal effect
In short: (§1)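 Viability measured as metabolically active cells via CellTiter-Glo luminescence following 48 hours of compound exposure, 11-point dilutions in confirmatory testing. 500-1,000 cells/well plated 5 hours before dosing; controls were DMSO and 2.3 µM bortezomib.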

[3] = qHTS of pediatric cancer cell lines to identify multiple opportunities for drug repurposing: Primary screen for SK-N-MC cells (AID 1347093); also: potency is read from the fitted curve at half-maximal effect
In short: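 Metabolically active cells were quantified by ATP-dependent luminescence (CellTiter-Glo, 15 min at room temperature) following 48 h treatment. Cells had been plated at 500-1,000 per well and settled for 5 h beforehand.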

[4] = qHTS of pediatric cancer cell lines to identify multiple opportunities for drug repurposing: Primary screen for BT-37 cells (AID 1347094); also: potency is read from the fitted curve at half-maximal effect
In short: (§2)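 Following a 5-hour attachment period, cells at 500-1,000/well received compounds and were cultured for 48 hours. CellTiter-Glo was added and luminescence read to estimate viable, metabolically active cells.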

[5] = qHTS of pediatric cancer cell lines to identify multiple opportunities for drug repurposing: Primary screen for NB-EBc1 cells (AID 1347095); also: potency is read from the fitted curve at half-maximal effect
In short: as §2

[6] = qHTS of pediatric cancer cell lines to identify multiple opportunities for drug repurposing: Primary screen for Saos-2 cells (AID 1347097); also: nearly all actives have a fitted effect of over 40% in size; also: potency is read from the fitted curve at half-maximal effect
In short: as §2

[7] = qHTS of pediatric cancer cell lines to identify multiple opportunities for drug repurposing: Primary screen for NB1643 cells (AID 1347099); also: nearly all actives have a fitted effect of over 50% in size; also: potency is read from the fitted curve at half-maximal effect
In short: as §2

[8] = qHTS of pediatric cancer cell lines to identify multiple opportunities for drug repurposing: Primary screen for LAN-5 cells (AID 1347100); also: potency is read from the fitted curve at half-maximal effect
In short: (§3)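 Viability after 48 h compound treatment at 37C, 500-1,000 cells/well, read as ATP luminescence with CellTiter-Glo. Primary screens used 11-point (MIPE, 0.78 nM-46 µM) or 8-point (NPC, 0.59 nM-46 µM) final concentrations; follow-up screens used 11-point dilutions.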

[9] = qHTS of pediatric cancer cell lines to identify multiple opportunities for drug repurposing: Primary screen for BT-12 cells (AID 1347101); also: nearly all actives have a fitted effect of over 25% in size; also: potency is read from the fitted curve at half-maximal effect
In short: (§4)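 Cells (500-1,000/well) rested 5 h, then received compounds for 48 h; metabolically active cells were measured by CellTiter-Glo luminescence. Final concentrations spanned up to 46 µM (MIPE, 11-point) or 0.59 nM-46 µM (NPC, 8-point) in primary screens, 11-point in follow-ups.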

[10] = qHTS of pediatric cancer cell lines to identify multiple opportunities for drug repurposing: Primary screen for Rh18 cells (AID 1347102); also: nearly all actives have a fitted effect of over 65% in size
In short: as §3

[11] = qHTS of pediatric cancer cell lines to identify multiple opportunities for drug repurposing: Primary screen for OHS-50 cells (AID 1347103); also: nearly all actives have a fitted effect of over 40% in size; also: potency is read from the fitted curve at half-maximal effect
In short: as §4

[12] = qHTS of pediatric cancer cell lines to identify multiple opportunities for drug repurposing: Primary screen for RD cells (AID 1347104); also: nearly all actives have a fitted effect of over 55% in size; also: potency is read from the fitted curve at half-maximal effect
In short: as §2

[13] = qHTS of pediatric cancer cell lines to identify multiple opportunities for drug repurposing: Primary screen for U-2 OS cells (AID 1347096); also: nearly all actives have a fitted effect of over 50% in size
In short: as §3

[14] = qHTS of pediatric cancer cell lines to identify multiple opportunities for drug repurposing: Primary screen for SK-N-SH cells (AID 1347098); also: nearly all actives have a fitted effect of over 65% in size; also: potency is read from the fitted curve at half-maximal effect
In short: as §4

[15] = qHTS of pediatric cancer cell lines to identify multiple opportunities for drug repurposing: Primary screen for SJ-GBM2 cells (AID 1347091); also: potency is read from the fitted curve at half-maximal effect
In short: as §1

[16] = qHTS of pediatric cancer cell lines to identify multiple opportunities for drug repurposing: Primary screen for A673 cells (AID 1347092); also: nearly all actives have a fitted effect of over 45% in size; also: potency is read from the fitted curve at half-maximal effect
In short: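 48 h compound exposure, A673, 500-1,000 cells/well, 37 degrees C/5% CO2. MIPE: 11-point, 0.78 nM-46 µM; NPC: 8-point, 0.59 nM-46 µM (final). Readout CellTiter-Glo luminescence after 15 min RT.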

Measured: Potency

CCCCC1=NC2(CCCC2)C(=O)N1Cc1ccc(-c2ccccc2-c2nn[nH]n2)cc1
not listed: [13] | [14] | [15] | [16]
inactive: all other assays above

COc1ccc(C2C(=O)c3ccccc3C2=O)cc1
not listed: [3] | [15] | [16]
inactive: all other assays above

CC(=O)c1ccc2c(c1)N(CCCN1CCC(CCO)CC1)c1ccccc1S2
inactive: [1] | [2] | [3] | [5] | [6] | [7] | [8]

CCCCOc1ccc(C(=O)CCN2CCCCC2)cc1
inactive: [1] | [2] | [13]
active: [5] 21.1 µM | [6] 23.7 µM

Clc1ccc2c(c1)CCc1cccnc1C2=C1CCNCC1
inactive: [1] | [2] | [4] | [13] | [7]

CC(C)NC[C@@H](O)COc1cccc2ccccc12
active: [12] 26.6 µM
not listed: [3] | [6] | [11] | [14] | [15] | [16]
inactive: all other assays above

CN(C)CC/C=C1\c2ccccc2Sc2ccc(Cl)cc21
active: [11] 30.9 µM
inactive: [1] | [2] | [13] | [7]

CC/C(=C(/CC)c1ccc(O)cc1)c1ccc(O)cc1
active: [2] 21.1 µM | [3] 6.68 µM | [14] 5.45 µM | [11] 15.5 µM
inactive: [1] | [13]

COC(=O)C1=C(C)NC(C)=C(C(=O)O[C@@H]2CCCN(Cc3ccccc3)C2)[C@@H]1c1cccc([N+](=O)[O-])c1
active: [14] 30.7 µM
inactive: [1] | [2] | [7] | [12]

COc1cc(N)c(Cl)cc1C(=O)NC1CCN(CCCOc2ccc(F)cc2)CC1OC (stereo unspecified)
inactive: [1] | [2] | [4] | [5] | [13] | [6] | [7] | [8]
active: [11] 30.9 µM

NC(=O)C(=O)N/N=C/c1ccc([N+](=O)[O-])o1
active: [7] 21.1 µM | [8] 29.9 µM
inactive: [1] | [15]

COC1=CC(=O)C[C@@H](C)[C@]12Oc1c(Cl)c(OC)cc(OC)c1C2=O
active: [15] 21.1 µM | [5] 11.9 µM
inactive: [13] | [7] | [12]

CC1=C(C(=O)OC(C)C)C(c2cccc([N+](=O)[O-])c2)C(C(=O)OC2CN(C(c3ccccc3)c3ccccc3)C2)=C(N)N1 (stereo unspecified)
active: [16] 13.3 µM | [6] 21.1 µM | [12] 23.7 µM

CN(C/C=C/c1ccccc1)Cc1cccc2ccccc12
inactive: [1] | [13] | [7] | [12]
active: [6] 23.7 µM | [11] 27.6 µM

CC(=O)N(O)CCCCCNC(=O)CCC(=O)N(O)CCCCCNC(=O)CCC(=O)N(O)CCCCCN
inactive: [16] | [13] | [6]
active: [2] 8.41 µM | [4] 12.3 µM | [9] 12.3 µM

C=C(CC)C(=O)c1ccc(OCC(=O)O)c(Cl)c1Cl
active: [3] 18.8 µM | [5] 21.1 µM | [14] 17.2 µM
inactive: [15] | [11]

COc1ccc(/C=C/C(=O)c2ccc(OC)cc2OC)cc1
active: [6] 10.6 µM | [14] 19.4 µM | [8] 21.1 µM
inactive: [1] | [13]
